Reference: PMC4336329 (PLoS ONE, 2015)
Out of some 310,000 compounds screened, about 2,200 (0.71%) showed an effect of 50% or more. The effect is printed as a negative number. Many of the other results were omitted from the sample, so strong results are more common in it than they were.

biological target: human ether-à-go-go-related gene (hERG) potassium channel (human, UniProt Q12809); assay: primary screen, population patch clamp on CHO cells stably expressing hERG; higher = less effect of the substance
Sequence (Q12809 whole entry, looked up): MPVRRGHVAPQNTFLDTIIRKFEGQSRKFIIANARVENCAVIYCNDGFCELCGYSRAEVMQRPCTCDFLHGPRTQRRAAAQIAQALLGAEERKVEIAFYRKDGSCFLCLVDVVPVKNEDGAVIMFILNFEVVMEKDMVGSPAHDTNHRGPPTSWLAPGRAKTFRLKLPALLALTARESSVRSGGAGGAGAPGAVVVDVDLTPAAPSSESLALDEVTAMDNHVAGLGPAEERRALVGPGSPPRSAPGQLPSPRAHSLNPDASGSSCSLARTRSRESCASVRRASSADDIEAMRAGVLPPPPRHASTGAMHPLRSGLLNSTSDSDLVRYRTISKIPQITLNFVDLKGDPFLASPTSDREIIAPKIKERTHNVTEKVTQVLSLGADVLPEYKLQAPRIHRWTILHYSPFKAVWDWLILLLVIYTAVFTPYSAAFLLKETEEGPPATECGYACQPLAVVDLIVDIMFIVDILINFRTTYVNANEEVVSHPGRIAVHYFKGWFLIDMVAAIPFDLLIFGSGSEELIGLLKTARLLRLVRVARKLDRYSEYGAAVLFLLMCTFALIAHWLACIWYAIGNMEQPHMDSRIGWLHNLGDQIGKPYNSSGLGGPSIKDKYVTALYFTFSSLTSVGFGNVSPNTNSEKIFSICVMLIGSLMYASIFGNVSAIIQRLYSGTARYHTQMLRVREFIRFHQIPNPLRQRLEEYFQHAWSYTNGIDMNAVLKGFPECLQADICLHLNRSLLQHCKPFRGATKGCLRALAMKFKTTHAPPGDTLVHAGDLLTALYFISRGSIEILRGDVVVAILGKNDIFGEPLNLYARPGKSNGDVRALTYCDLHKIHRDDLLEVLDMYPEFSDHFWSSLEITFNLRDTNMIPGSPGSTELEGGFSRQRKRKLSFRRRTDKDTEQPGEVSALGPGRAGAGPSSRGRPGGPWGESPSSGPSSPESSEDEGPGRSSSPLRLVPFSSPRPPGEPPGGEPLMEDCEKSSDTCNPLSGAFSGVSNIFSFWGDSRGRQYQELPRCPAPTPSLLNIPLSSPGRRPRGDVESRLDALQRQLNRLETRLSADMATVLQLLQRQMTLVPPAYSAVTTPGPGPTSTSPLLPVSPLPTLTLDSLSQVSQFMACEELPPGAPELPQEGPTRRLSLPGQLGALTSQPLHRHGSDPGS

Row | Structure (SMILES) | hERG current change (%, negative = inhibition) at 1uM
1 | Cc1ccc(C[n+]2c(-c3ccc(C)cc3)cc(-c3ccc(C)cc3)cc2-c2ccc(C)cc2)cc1.[O-][Cl+3]([O-])([O-])[O-] | -61.7%
2 | CN1CCN(C(c2ccc(C(F)(F)F)cc2)c2ccc3cccnc3c2O)CC1 (stereo not shown) | 7.36%
3 | CC1CCN(CCCn2c(SCC(=O)NC3CCCC3)nc3ccccc3c2=O)CC1 | -64.8%
4 | COc1cc(C(=O)NC2CCN(Cc3nnnn3Cc3ccc(F)cc3)CC2)cc(OC)c1OC | 3.89%
5 | CCCn1c(=N)n(CC(O)c2ccc(C)cc2)c2ccccc21.Cl (stereo not shown) | -14.9%
6 | O=C(N/N=C/c1cc(Br)cs1)c1ccc2c(c1)OCCO2 | 9.48%
7 | CN1CCCN(C(=O)c2ccc(Cl)s2)CC1 | -50.5%
8 | O=C(NCCN1CCN(C(=O)c2ccc(Br)cc2)CC1)c1ccc(Br)cc1 | -63.5%
9 | COc1cccc(CNS(=O)(=O)c2c(C(=O)N3CCCCCC3)c(C)n(C)c2C)c1 | 7.52%
10 | CN1CCc2c(sc3c2c(NCc2ccco2)nc2nnnn23)C1 | -72.8%
11 | CCN(CC)CCN1C(=O)c2ccccc2NC1c1ccc(C)cc1 (stereo not shown) | -48.3%
12 | CC(C)(C)OC(=O)N[C@@H](Cc1ccccc1)c1nnc(S(=O)(=O)Cc2ccccc2)o1 | 5.19%
13 | Cc1ccccc1OCCC(=O)Nc1ccccc1C(=O)N1CCCCC1 | 10.9%
14 | Cc1ccc(NC(=O)NCCCCc2ccccc2)cc1 | 14.4%
15 | CC(=O)NNS(=O)(=O)c1ccc(-c2cc(C(F)(F)F)n(C)n2)s1 | 2.67%
16 | C=CCc1ccc(OCC(O)CN2CCN(c3ccccc3OC)CC2)c(OC)c1.Cl (stereo not shown) | 8.86%
17 | CC(Oc1ccc(Br)cc1)C(=O)NC1CCN(Cc2ccccc2)CC1 (stereo not shown) | -59.6%
18 | COc1ccc(/C=N/N=C(/N)N[N+](=O)[O-])c(OC)c1 | 7.59%
19 | COc1ccc([C@@H]2Sc3cc(OC)ccc3N(CCN(C(C)C)C(C)C)C(=O)[C@H]2OC(C)=O)cc1.Cl | -70%
20 | CCCCN(CCCC)c1nc(-c2ccncc2)nc2ccccc12 | 12%
21 | COc1ccc(/C=C/c2c([N+](=O)[O-])c(=O)n(C)c(=O)n2C)cc1OC | 5.36%
22 | O=c1ccc(-c2nc3ccccc3n2Cc2ccc(Cl)cc2)c[nH]1 | -50.5%
23 | CC(/C=N/NC(=O)c1ccncc1)=C\c1ccco1 | 14.7%

Row | Structure (SMILES) | hERG current change (%, negative = inhibition) at 1uM
24 | COC(=O)c1c(NC(=O)c2cccs2)sc2c1CCC(C)C2 (stereo not shown) | 9.97%
25 | O=C(CCCc1ccccc1)N1CCN(C2CCCCC2)CC1 | -23.6%
26 | CCOc1ccc(NC(=O)CN2CCN(C3c4ccccc4-c4ccccc43)CC2)cc1 | -25.5%
27 | Cn1c(SCC(=O)NCCN2C(=O)CSC2=O)nc2ccccc2c1=O | 7.27%
28 | O=C(/C=C/c1cccc(F)c1)Nc1cc(S(=O)(=O)N2CCOCC2)ccc1N1CCCC1 | 0.626%
29 | CCCCCCCCCCOC(=O)Cn1c(COc2ccc(OC)cc2)[n+](C)c2ccccc21.[Cl-] | -70.9%
30 | CC1CN(CC(O)COc2ccc(C#N)cc2)CCN1CC(O)COc1ccc(C#N)cc1 (stereo not shown) | -86.2%
31 | O=C(NCCCn1ccnc1)/C(=C\c1cccnc1)NC(=O)c1ccccc1Br | 9.44%
32 | O=C(CN1CCN(c2ccc(O)cc2)CC1)Nc1ccc(SC(F)F)cc1 | -78.4%
33 | COc1cc(NC(=S)NCc2cccnc2)cc(OC)c1 | 15.1%
34 | O=c1cc(-c2ccccc2)oc2ccccc12 | 13%
35 | CC(C)CNC(=O)CSc1nnc(-c2ccccn2)n1Cc1ccccc1 | 7.89%
36 | CCNC(=O)NC(=O)COC(=O)CNC(=O)COc1ccccc1 | 14.5%
37 | Cc1ccc(C(=O)N/C(=C/c2ccc(-c3cccc([N+](=O)[O-])c3)o2)C(=O)NC(C)(C)C)cc1 | -0.682%
38 | Cc1cc(-n2cccn2)ccc1CN1CCN(CC(C)C)C(CCO)C1 (stereo not shown) | 0.354%
39 | O=C(O)c1ccccc1-c1ccccc1C(=O)NCc1ccco1 | 13%
40 | O=C(NCCc1ccccc1)c1cnc2ccccn2c1=O | 8.72%
41 | COc1ccc(-c2nc(NCCCN(C)C)c3ccccc3n2)cc1.Cl | 3.72%
42 | O=C(NC1CCN(Cc2ccccc2)CC1)C1CCN(S(=O)(=O)c2ccccc2)CC1 | 1.18%
43 | CC(C)(C)CN1CCC(n2nccc2NC(=O)c2ccccc2Cl)CC1 | 4.68%
44 | CCC(=O)N1CCN(c2ccccc2NC(=O)c2ccc([N+](=O)[O-])o2)CC1 | -60.5%
45 | CCCCN=C(C)C1=C(O)CSC1=O | 15.8%
46 | CC(C)=CCN1CCN(Cc2ccc3nsnc3c2)CC1CCO (stereo not shown) | 4.93%

Row | Structure (SMILES) | hERG current change (%, negative = inhibition) at 1uM
47 | COc1ccc(Nc2nc(N3CCCC3)nc3ccccc23)c(OC)c1 | -7.36%
48 | COc1ccc(C(=O)N2CCC(C(=O)Nc3ccc4c(c3)OCO4)CC2)cc1 | -59%
49 | Cc1oc(-c2ccc(Cl)cc2)nc1CN1CCCC(C(=O)N2CCOCC2)C1 (stereo not shown) | -32.9%
50 | CCN(CC)c1ccc(C(=O)c2ccccc2C(=O)O)c(O)c1 | 11.7%
51 | S=C(c1ccc(-c2ccccc2)cc1)N1CCOCC1 | 7.87%
52 | O=C(Nc1ccc(Cl)c(Cl)c1)N(CCCN1CCOCC1)Cc1cccs1 | -41.8%
53 | COc1ccc(/C=C/c2cc(C(F)(F)F)on2)cc1 | 17.5%
54 | O=C(CCCNC(=O)/C(=C/c1ccc(Br)cc1)NC(=O)c1ccccc1)OCc1ccccc1 | -2.58%
55 | COc1ccc(N2C(=O)/C(=C\c3ccco3)N=C2SCC(=O)N(C(C)C)C(C)C)cc1Cl | 20.1%
56 | COc1cc(-c2nc3ccccn3c2NCC2CCCO2)ccc1O (stereo not shown) | 2.7%
57 | CN(C)C1=NC[C@H](Cc2ccccc2)N1CCCC1CCCCC1 | -29.5%
58 | O=c1ccc2cc3c([nH]c4ccc(Br)cc43)oc-2c1O | 4.16%
59 | CCn1c(=N)n(CC(O)COc2ccc(C)cc2)c2ccccc21.Cl (stereo not shown) | -16.8%
60 | Cc1cccc(C)c1Nc1nnc(SCC(=O)c2ccc(Br)s2)s1 | 12.4%
61 | COc1cc(Cl)c(C)cc1NC(=O)CSc1sc2c(O)cc(=O)[nH]c2c1C#N | 18.7%
62 | Cc1ccc(C(=O)CN2C(=O)NC3(CCOc4ccccc43)C2=O)s1 (stereo not shown) | 2.46%
63 | O=C(Nc1cc(C(=O)N2CCCC2)ccc1N1CCCC1)c1ccccc1 | -83.5%
64 | O=c1c(=Nc2ccccc2O)c(=O)c2ccccc12 | 17.3%
65 | CCN1CCN(CC2COc3ccccc3O2)CC1.Cl (stereo not shown) | 7.79%
66 | CNC(=O)CC1C(=O)N(c2ccc(Cl)cc2)C(=S)N1CCc1ccc(OC)c(OC)c1 (stereo not shown) | 10.1%
67 | O=C(Nc1ccc2c(c1)OCO2)c1cnccn1 | 8.63%
68 | COc1cc(CNC23CC4CC(CC(C4)C2)C3)ccc1OCc1ccccc1.Cl | 1.77%
69 | O=C(CN1CCN(Cc2ccc(Cl)cc2)C1=O)NCCCN1CCN(c2ccc(F)cc2)CC1 | -36.8%

Row | Structure (SMILES) | hERG current change (%, negative = inhibition) at 1uM
70 | CCOc1ccc(N2C(=O)CC(N3CCc4ccccc43)C2=O)cc1 (stereo not shown) | 5.06%
71 | CCC(=O)c1ccc(OCC(O)CN2CCCCC2)cc1.Cl (stereo not shown) | 3.96%
72 | CCOC(=O)C1(CCOc2ccccc2)CCN(Cc2ccc(OC)cc2)CC1 | -77.4%
73 | Cc1c(C(=O)N2CCC3(CC2)CC(=O)c2ccccc2O3)cccc1[N+](=O)[O-] | -83.9%
74 | c1csc(Cn2nnnc2CN2CCN(c3nc4ccccc4s3)CC2)c1 | -7.1%
75 | C[C@@H](CN1C2=NC[C@H](Cc3ccc(O)cc3)N2C[C@H]1Cc1ccc(O)cc1)NC(=O)CCC1CCCCC1 | 12.5%
76 | N#Cc1nc(Cc2ccccc2)oc1N1CCCC1 | 4.79%
77 | COc1ccc(-c2csc(N(CCCN(C)C)C(=O)c3cccs3)n2)cc1.Cl | -51.6%
78 | CC(Oc1ccccc1)C(=O)Nc1ccc(S(=O)(=O)N2CCCC2)cc1 (stereo not shown) | 16.8%
79 | CC(NS(=O)(=O)c1cccc(S(=O)(=O)c2ccccc2)c1)C(=O)O (stereo not shown) | 7.71%
80 | COc1cc(NC(c2ccccc2)c2ccccc2)cc(OC)c1OC | 5.7%
81 | CCCn1c(N)c(C(=O)CN(C)CC(=O)Nc2cccc(F)c2)c(=O)[nH]c1=O | -73.1%
82 | O=C(NCCN1CCN(S(=O)(=O)c2ccc([N+](=O)[O-])cc2)CC1)C(=O)Nc1ccccc1 | 2.87%
83 | COCCN1Cc2cccc(C(=O)NCc3ccccc3OC)c2C1=O | 3.2%
84 | COc1cc(/C=C2\C(=N)N3N=CSC3=NC2=O)ccc1OS(=O)(=O)c1ccccc1 | 6.08%
85 | Cl.c1ccc(CCCN2CCN(CCOC(c3ccccc3)c3ccccc3)CC2)cc1 | -41.9%
86 | COc1ccc(C(=O)c2c3ccc(C(F)(F)F)cc3[n+]([O-])n2CCC[NH3+])cc1.[Cl-] | -63%
87 | Cc1cccc(C)c1NC(=O)c1c[nH]c2ccccc12 | 11.7%
88 | N/C(=N\OC(=O)CC1CCCCC1)c1ccncc1 | 12.3%
89 | CCn1ncc(NC(=S)NCCc2ccccc2)c1C(N)=O | 2.4%
90 | COc1ccc(C(=O)CN2CCN(S(=O)(=O)c3cccc([N+](=O)[O-])c3)CC2)cc1OC | 3.44%
91 | c1ccc2c(N3CCCCC3)nc(N3CCOCC3)nc2c1 | -7.24%
